# Experimental data taken from PubChem BioAssay.
# Where “and” joins values, the source holds several entries; their conditions need not be identical. Identical values can stand only once. Records with an inconclusive call do not appear. Calls of active or inactive are those of the source.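 How the source made its calls, unless noted: active means normalized viability below 100% at a tested concentration; inactive means the rest.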
# How the values were obtained:
# [1] = SU-DIPG-VI glioma cell viability, MIPE4.0 library, CellTiter-Glo luminescence, qHTS (AID 1347066; cut-off not given, nearly all actives have AC50 up to about 30 µM;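 further: cells exposed to compound for 48 hours before readout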); details: CellTiter-Glo ATP luminescence
# [2] = SU-DIPG-XXV glioma cell viability, MIPE5.0 library, qHTS (AID 1347068; cut-off not given, nearly all actives have IC50 up to about 30 µM)
# [3] = phospholipid biosynthesis inhibitors in animal cells, primary screen, cell-based, LOPAC library, screen 4 (AID 1347384; call rule not given here); details: phospholipid biosynthesis inhibition screen, at 10 µM
# [4] = survival rescue of mitochondrial mutant cells in low glucose, primary screen, MELAS cybrids, Rieske KO mouse fibroblasts, CellTiter-Glo (AID 1508586;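 active means mean z-score across replicates of 1.96 or higher in either the MELAS or the Rieske mutant cell line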;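 further: z relative to plate mean and SD of compound and empty wells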)
# [5] = target: NAD(+) hydrolase SARM1 (Homo sapiens) (UniProt Q6SZW1); assay: SARM1 TIR NADase inhibitors, cell lysate, NAD-Glo luminescence (AID 1508614;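 active means compound whose remaining NAD level is above about 45 nM, limit read from the data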); details: SAM-TIR HEK293T lysate NADase, at 1 µM, stronger effect = higher value
# [6] = target: Mitogen-activated protein kinase 7 (Homo sapiens) (UniProt Q13164); assay: ERK5 transactivation activators in reporter cells, primary screen, cell-based, HTS (AID 1508626;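 active means luciferase signal above three times the same-plate solvent-only control wells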;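 further: luciferase driven by Gal4-ERK5 fusion binding five Gal4 sites before minimal TATA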); details: HeLa Gal4-ERK5 transactivation, 18 h, at 5 µM, stronger effect = higher value
# [7] = viability rescue of complex I mutant cybrids, primary screen, cell-based, galactose medium, ATP luminescence (AID 1645843;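 active means z-score of at least 1.8 in each of two replicates, scored against plate mean and spread of sample wells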;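 further: positive z means more ATP and so rescue of galactose-driven cybrid death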); details: complex I mutant cybrid cells, 72 h, stronger effect = higher value
# [8] = LFS_MB_P medulloblastoma growth inhibition, cell-based, chromothripsis tumors, cisplatin or BGB combos (AID 1671449; in the data active means inhibition above about 80%;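 further: cells exposed for 96 hours; 0% = vehicle DMSO and 100% = killing by high DMSO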); details: LFS_MB_P medulloblastoma cells
# [9] = HDN33 neuroblastoma growth inhibition, cell-based, chromothripsis tumors, cisplatin or BGB combos (AID 1671450; in the data active means inhibition above about 80%;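 further: cells exposed to compound for four days; 0% = vehicle DMSO and 100% = cell killing by high DMSO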); details: HDN33 neuroblastoma cells, stronger effect = higher value
# [10] = ICB984 medulloblastoma cell growth inhibition, synergistic combos for chromothripsis tumors, cisplatin or BGB combos (AID 1671451; call rule not given here;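 further: cells exposed for 96 hours before readout; 0% = vehicle DMSO and 100% = killing by high DMSO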); details: ICB984 medulloblastoma cells, drug combinations, stronger effect = higher value
# [11] = LFS_MB_1R medulloblastoma cell growth inhibition, synergistic combos for chromothripsis tumors, cisplatin or BGB combos (AID 1671452; in the data active means inhibition above about 80%;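 further: cells exposed for 96 hours before readout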); details: LFS_MB_1R medulloblastoma cells, stronger effect = higher value
# [12] = HTB85 osteosarcoma cell growth inhibition, synergistic combos for chromothripsis tumors, BGB or cisplatin IC20 combos (AID 1671453; in the data active means inhibition above about 80%;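 further: cells exposed for 96 hours before readout; 0% = vehicle DMSO and 100% = high DMSO killing control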); details: HTB85 osteosarcoma cells, drug combinations, stronger effect = higher value
# [13] = CRL2098 osteosarcoma cell growth inhibition, synergistic combos for chromothripsis tumors, BGB or cisplatin IC20 combos (AID 1671454; in the data active means inhibition above about 80%;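 further: cells exposed for 96 h before readout; 0% = vehicle DMSO and 100% = killing by high DMSO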); details: CRL2098 osteosarcoma cells, drug combinations, stronger effect = higher value
# [14] = HD-MB03 medulloblastoma cell growth inhibition, synergistic combos for chromothripsis tumors, BGB or cisplatin IC20 combos (AID 1671455; in the data active means inhibition above about 83%;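 further: 0% = vehicle DMSO and 100% = high DMSO as cytotoxic control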); details: HD-MB03 medulloblastoma cells, stronger effect = higher value
# [15] = JHH-DIPG-1 glioma cell viability, MIPE5.0 library, CellTiter-Glo luminescence, qHTS (AID 1347067; cut-off not given, nearly all actives have AC50 up to about 26 µM;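 further: cells exposed to compound for 48 hours before readout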); details: JHH-DIPG-1 glioma viability, CellTiter-Glo ATP luminescence
# [16] = modifiers of HSF1 nuclear foci, imaging, Selleck Cancer Library (AID 1347162; in the data active means plate-normalised HSF1 focus index below about 0.46); details: human cells, at 10 µM; SSMD: measured here: HSF1 foci SSMD mean; cell count: measured here: cell number; plate-normalised HSF1 focus index: stronger effect = lower value
# [17] = ovarian cancer cell viability with rucaparib, profiling panel, oncology-focused library, rucaparib conditional (AID 1508598); details: patient-derived ovarian cancer cells, CellTiter-Glo viability, 144 h, stronger effect = lower value
# [18] = MELAS cybrid survival, CellTiter-Glo 48 h, stronger effect = higher value
# [19] = Rieske KO mouse fibroblast survival, CellTiter-Glo 72 h
# [20] = measured here: combination with BGB IC40, at 0.05 µM
# Sequence of NAD(+) hydrolase SARM1 (Homo sapiens) (Q6SZW1 whole entry, looked up, the tested form may be a part): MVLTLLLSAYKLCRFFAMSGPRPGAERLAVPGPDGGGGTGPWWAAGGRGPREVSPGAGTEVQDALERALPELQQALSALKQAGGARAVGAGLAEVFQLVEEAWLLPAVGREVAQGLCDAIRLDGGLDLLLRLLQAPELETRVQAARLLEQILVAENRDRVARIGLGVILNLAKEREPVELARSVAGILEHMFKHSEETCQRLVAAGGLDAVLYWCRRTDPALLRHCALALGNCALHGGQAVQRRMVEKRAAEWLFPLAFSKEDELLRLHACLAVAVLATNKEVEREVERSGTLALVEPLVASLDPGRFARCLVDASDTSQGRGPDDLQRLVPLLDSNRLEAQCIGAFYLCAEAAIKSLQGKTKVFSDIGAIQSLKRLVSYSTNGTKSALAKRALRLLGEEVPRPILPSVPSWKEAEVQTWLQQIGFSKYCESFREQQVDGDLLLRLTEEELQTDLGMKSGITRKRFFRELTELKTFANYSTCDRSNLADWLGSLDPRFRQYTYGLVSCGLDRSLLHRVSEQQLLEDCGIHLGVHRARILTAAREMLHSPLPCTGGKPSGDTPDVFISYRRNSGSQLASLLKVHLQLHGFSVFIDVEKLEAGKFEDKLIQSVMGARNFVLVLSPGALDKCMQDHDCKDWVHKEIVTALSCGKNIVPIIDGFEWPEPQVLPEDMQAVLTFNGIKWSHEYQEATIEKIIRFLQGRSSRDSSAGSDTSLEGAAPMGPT
# Sequence of Mitogen-activated protein kinase 7 (Homo sapiens) (Q13164 whole entry, looked up, the tested form may be a part): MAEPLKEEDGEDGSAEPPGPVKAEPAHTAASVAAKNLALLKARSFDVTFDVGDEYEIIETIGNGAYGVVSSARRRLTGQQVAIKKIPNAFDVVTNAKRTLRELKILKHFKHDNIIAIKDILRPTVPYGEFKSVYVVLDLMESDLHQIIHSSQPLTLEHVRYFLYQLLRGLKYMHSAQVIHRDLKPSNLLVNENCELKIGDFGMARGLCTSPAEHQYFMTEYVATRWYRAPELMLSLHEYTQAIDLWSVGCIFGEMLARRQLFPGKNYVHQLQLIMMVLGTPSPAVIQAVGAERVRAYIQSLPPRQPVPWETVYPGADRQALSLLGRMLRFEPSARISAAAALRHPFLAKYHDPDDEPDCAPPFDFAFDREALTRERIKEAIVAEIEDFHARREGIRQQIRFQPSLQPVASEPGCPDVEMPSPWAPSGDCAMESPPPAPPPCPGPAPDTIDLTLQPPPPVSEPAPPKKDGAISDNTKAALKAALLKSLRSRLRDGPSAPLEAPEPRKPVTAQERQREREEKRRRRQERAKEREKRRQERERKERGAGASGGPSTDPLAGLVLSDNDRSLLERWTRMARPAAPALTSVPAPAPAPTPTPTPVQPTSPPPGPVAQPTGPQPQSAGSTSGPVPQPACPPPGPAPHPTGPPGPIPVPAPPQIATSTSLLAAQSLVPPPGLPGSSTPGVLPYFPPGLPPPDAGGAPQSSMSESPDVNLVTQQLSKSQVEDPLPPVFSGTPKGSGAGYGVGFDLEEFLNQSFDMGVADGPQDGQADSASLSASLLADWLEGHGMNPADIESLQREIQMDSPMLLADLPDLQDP
smiles,measurement,setting,value
Cc1oncc1C(=O)Nc1ccc(C(F)(F)F)cc1,outcome,[1],inactive
same,outcome,[2],inactive
same,outcome,[3],inactive
same,z-score,[4]; [18],-0.557 (inactive) and -0.339 (inactive) and -0.166 (inactive)
same,z-score,[4]; [19],0.617 and 0.893 and 0.301
same,remaining NAD,[5],10 nM (inactive)
same,luciferase signal,[6],120 AU (inactive)
same,z-score,[7],1.22 (inactive) and 1.26 (inactive) and 0.055 (inactive)
same,inhibition,"[8]; at 0.5 µM, stronger effect = higher value",-30.3% (inactive)
same,inhibition,"[8]; measured here: combination with BGB IC20, at 0.005 µM",-32.3%
same,inhibition,"[8]; measured here: combination with BGB IC40, at 0.005 µM",-17.1%
same,inhibition,[8]; [20],-23.8%
same,inhibition,"[8]; measured here: combination with cisplatin, at 0.5 µM, stronger effect = higher value",-32.5%
same,inhibition,"[8]; measured here: combination with cisplatin, at 5 µM, stronger effect = higher value",34.4%
same,inhibition,"[9]; BGB combo, at 5 µM",22.1%
same,inhibition,[9]; at 0.5 µM,-14.7% (inactive)
same,inhibition,"[9]; cisplatin combo, at 5 µM",36.7%
same,inhibition,"[9]; measured here: with BGB IC20 combination, at 0.5 µM",2.4%
same,inhibition,"[9]; measured here: with cisplatin IC20 combination, at 0.5 µM",-16.7%
same,inhibition,"[9]; single agent, at 5 µM",48%
same,inhibition,"[10]; BGB IC20 combo, at 0.005 µM",16.5%
same,inhibition,"[10]; BGB IC40 combo, at 0.005 µM",-7.12%
same,inhibition,"[10]; BGB IC40 combo, at 0.05 µM",33.8%
same,inhibition,[10]; at 0.5 µM,-22.9% (inactive)
same,inhibition,"[10]; cisplatin combo, at 0.05 µM",31.4%
same,inhibition,"[10]; cisplatin combo, at 0.5 µM",-18.9%
same,inhibition,"[10]; cisplatin combo, at 5 µM",-28.5%
same,inhibition,"[10]; measured here: 5 uM single agent, at 5 µM",9.62%
same,inhibition,[11]; at 0.5 µM,-18.1% (inactive)
same,inhibition,[11]; [20],-48.9%
same,inhibition,"[11]; measured here: combination with cisplatin, at 0.5 µM",-43.1%
same,inhibition,"[11]; measured here: combination with cisplatin, at 5 µM",-31%
same,inhibition,[12]; at 0.5 µM,-9.93% (inactive)
same,inhibition,"[12]; measured here: with BGB IC20, at 0.5 µM",-10.4%
same,inhibition,"[12]; measured here: with BGB IC20, at 5 µM",14.1%
same,inhibition,"[12]; measured here: with cisplatin IC20, at 0.5 µM",-18.2%
same,inhibition,"[12]; measured here: with cisplatin IC20, at 5 µM",0.987%
same,inhibition,"[12]; single agent, at 5 µM",24.3%
same,inhibition,[13]; at 0.5 µM,-47.6% (inactive)
same,inhibition,"[13]; measured here: combination with BGB at IC20, at 0.5 µM",-10.4%
same,inhibition,"[13]; measured here: combination with cisplatin at IC20, at 0.5 µM",-126%
same,inhibition,[14]; at 0.5 µM,1.82% (inactive)
same,inhibition,"[14]; measured here: combo with BGB at IC20, at 0.5 µM",-13.1%
same,inhibition,"[14]; measured here: combo with cisplatin at IC20, at 0.5 µM",15.3%
CC[C@@]1(O)C(=O)OCc2c1cc1n(c2=O)Cc2cc3c(CN(C)C)c(O)ccc3nc2-1,outcome,[1],inactive
same,AC50,[15],4.17 µM (active)
same,SSMD,[16],-8.15
same,cell count,[16],6870
same,plate-normalised HSF1 focus index,[16],0.582 (inactive)
same,outcome,[3],inactive
same,z-score,[4]; [18],-0.568 (inactive) and -2.28 (inactive) and -2.25 (inactive)
same,z-score,[4]; [19],0.849 and -0.703 and -1.06
same,viability,"[17]; at 0.000305 µM, OCI-C5x cells, with rucaparib 10 µM, 100% = cells with rucaparib alone",104% (inactive)
same,viability,"[17]; at 0.000305 µM, OCI-C5x cells, without rucaparib",104% (inactive)
same,viability,"[17]; at 0.000305 µM, OCI-P5x cells, with rucaparib 20 µM, 100% = cells with rucaparib alone",94.2% (active)
same,viability,"[17]; at 0.000305 µM, OCI-P5x cells, without rucaparib",107% (inactive)
same,viability,"[17]; at 0.00122 µM, OCI-C5x cells, with rucaparib 10 µM, 100% = cells with rucaparib alone",89.3% (active)
same,viability,"[17]; at 0.00122 µM, OCI-C5x cells, without rucaparib",92.9% (active)
same,viability,"[17]; at 0.00122 µM, OCI-P5x cells, with rucaparib 20 µM, 100% = cells with rucaparib alone",83.1% (active)
same,viability,"[17]; at 0.00122 µM, OCI-P5x cells, without rucaparib",79.7% (active)
same,viability,"[17]; at 0.00488 µM, OCI-C5x cells, with rucaparib 10 µM, 100% = cells with rucaparib alone",83.9% (active)
same,viability,"[17]; at 0.00488 µM, OCI-C5x cells, without rucaparib",62.6% (active)
same,viability,"[17]; at 0.00488 µM, OCI-P5x cells, with rucaparib 20 µM, 100% = cells with rucaparib alone",64.6% (active)
same,viability,"[17]; at 0.00488 µM, OCI-P5x cells, without rucaparib",49.2% (active)
same,viability,"[17]; at 0.0195 µM, OCI-C5x cells, with rucaparib 10 µM, 100% = cells with rucaparib alone",61.6% (active)
same,viability,"[17]; at 0.0195 µM, OCI-C5x cells, without rucaparib",46.1% (active)
same,viability,"[17]; at 0.0195 µM, OCI-P5x cells, with rucaparib 20 µM, 100% = cells with rucaparib alone",51.1% (active)
same,viability,"[17]; at 0.0195 µM, OCI-P5x cells, without rucaparib",31.5% (active)
same,viability,"[17]; at 0.0781 µM, OCI-C5x cells, with rucaparib 10 µM, 100% = cells with rucaparib alone",43.7% (active)
same,viability,"[17]; at 0.0781 µM, OCI-C5x cells, without rucaparib",22.5% (active)
same,viability,"[17]; at 0.0781 µM, OCI-P5x cells, with rucaparib 20 µM, 100% = cells with rucaparib alone",31.5% (active)
same,viability,"[17]; at 0.0781 µM, OCI-P5x cells, without rucaparib",11.7% (active)
same,viability,"[17]; at 0.313 µM, OCI-C5x cells, with rucaparib 10 µM, 100% = cells with rucaparib alone",31% (active)
same,viability,"[17]; at 0.313 µM, OCI-C5x cells, without rucaparib",10.3% (active)
same,viability,"[17]; at 0.313 µM, OCI-P5x cells, with rucaparib 20 µM, 100% = cells with rucaparib alone",10.6% (active)
same,viability,"[17]; at 0.313 µM, OCI-P5x cells, without rucaparib",4.1% (active)
same,viability,"[17]; at 1.25 µM, OCI-C5x cells, with rucaparib 10 µM, 100% = cells with rucaparib alone",11.2% (active)
same,viability,"[17]; at 1.25 µM, OCI-C5x cells, without rucaparib",7.82% (active)
same,viability,"[17]; at 1.25 µM, OCI-P5x cells, with rucaparib 20 µM, 100% = cells with rucaparib alone",3.74% (active)
same,viability,"[17]; at 1.25 µM, OCI-P5x cells, without rucaparib",1.56% (active)
same,viability,"[17]; at 5 µM, OCI-C5x cells, with rucaparib 10 µM, 100% = cells with rucaparib alone",4.91% (active)
same,viability,"[17]; at 5 µM, OCI-C5x cells, without rucaparib",4% (active)
same,viability,"[17]; at 5 µM, OCI-P5x cells, with rucaparib 20 µM, 100% = cells with rucaparib alone",5.99% (active)
same,viability,"[17]; at 5 µM, OCI-P5x cells, without rucaparib",4.13% (active)
same,remaining NAD,[5],10 nM (inactive)
same,z-score,[7],-1.13 (inactive) and -1.87 (inactive) and -2.38 (inactive)
